Measurements from PubChem BioAssay AID880 (National Center for Advancing Translational Sciences (NCATS), 2007).
In all, about 230,000 compounds went through this assay and about 1,000 (0.43%) were called active. Calls follow the shape of the dose curve; as a rule, active = well fitted inhibition curve with a large enough effect (not every such curve was filed as active); inactive = no such curve, though single readings can be large or run the other way. For the sample, actives were picked, then their nearest neighbours and some compounds at random.

Target: Guanine nucleotide-binding protein G(i) subunit alpha-1 (Homo sapiens) (UniProt P63096)
Assay: qHTS Assay for Inhibitors of RGS12 GoLoco Motif Activity (Red Fluorophore); also: nearly all actives have a fitted effect of over 30% in size
Conditions: Gai1:RGS12 GoLoco peptide FP, rhodamine, 10 min; series mostly up to 61.6 µM
% is scaled to controls: 0 for no effect and ±100 for the full control effect; potency is read from the fitted curve at half-maximal effect.

Chain of Guanine nucleotide-binding protein G(i) subunit alpha-1 (Homo sapiens) (P63096 whole entry, looked up): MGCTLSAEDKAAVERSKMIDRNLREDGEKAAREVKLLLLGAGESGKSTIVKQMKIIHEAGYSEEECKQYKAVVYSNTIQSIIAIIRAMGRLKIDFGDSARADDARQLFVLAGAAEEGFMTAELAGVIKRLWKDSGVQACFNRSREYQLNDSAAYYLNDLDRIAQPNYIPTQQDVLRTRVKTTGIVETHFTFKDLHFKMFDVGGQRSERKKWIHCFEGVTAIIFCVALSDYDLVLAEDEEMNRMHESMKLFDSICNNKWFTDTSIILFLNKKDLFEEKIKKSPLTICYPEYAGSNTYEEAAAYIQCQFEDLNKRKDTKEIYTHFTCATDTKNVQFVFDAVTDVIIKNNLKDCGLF

Potency, inactive:
Cc1ccc(CCCOC(=O)C[N+]2(C)CCCCC2)cc1, CN1CCN(/N=C2/C(=O)Nc3ccc([N+](=O)[O-])cc32)CC1, COC1(C2=NCCN2)COc2ccccc2O1 (stereo not drawn), C=CC(=O)c1ccc2ccccc2c1, CCS(=O)(=O)N1Cc2ccccc2CC1C(=O)Nc1nc2ccc(F)cc2s1 (stereo not drawn), O=C(CSc1ncnc2c1cnn2CCc1ccccc1)Nc1ccc(F)cc1, N#Cc1ccsc1NC(=O)CN1CCN(S(=O)(=O)c2cc(Cl)ccc2Cl)CC1, COCCNC(=O)/C(C#N)=C/c1nc(N(C)C)n(-c2ccc(F)cc2)c1Cl, O=C1OC(c2ccc(Cl)cc2)=N/C1=C\c1cccnc1, Cc1ccc2[nH]c(=O)c(CN(CCCN(C)C)C(=O)Nc3cccc(Cl)c3)cc2c1, CC/C=C\C/C=C\C/C=C\C/C=C\C/C=C\C/C=C\CCC(=O)NC(C)C(=O)O (stereo not drawn), Cc1nc(-c2ccccc2)sc1C(=O)/C=C/N(C)C, NC(=O)C(=O)N/N=C/c1ccc([N+](=O)[O-])o1, CC(C)N(Cc1ccccc1)C(=O)COC(=O)c1cnccn1, Cc1csc(-c2coc3cc(O[C@@H]4O[C@H](CO)[C@@H](O)[C@@H](O)[C@H]4O)ccc3c2=O)n1, N#Cc1ccccc1CN1C(=O)S/C(=C/c2cccn2-c2cccc(C(=O)O)c2)C1=O, CCOC(=O)c1cnc2[nH]c3ccccc3n2c1=O, Cc1ccccc1C1=N/C(=C/c2cccnc2)C(=O)O1, COc1cccc(NC(=O)CN(C)C(=O)/C=C/c2cc(OC)ccc2OC)c1, COc1ccc(CCCOC(Cn2ccnc2)c2ccc(OC)cc2)cc1 (stereo not drawn), CC(O)COc1ccccc1 (stereo not drawn), CC1(C)C=CC(=O)[C@]2(C)C1CC(=O)[C@]1(C)C2CC[C@@]2(C)C(c3ccoc3)OC(=O)C3OC321 (stereo partly drawn), CCOC(=O)N/N=C/c1cn(Cc2ccccc2Cl)c2ccccc12, O=P(O)(O)C(O)c1ccc2ccccc2c1 (stereo not drawn), Cc1ccccc1-n1nnnc1SCCCC(=O)c1ccc(F)cc1, Cc1ccc(-c2nc3ccccc3[nH]c2=O)cc1, CC(=O)OC1C([N+]2(C)CCCCC2)C[C@H]2C3CC[C@H]4C[C@H](OC(C)=O)C([N+]5(C)CCCCC5)CC4(C)C3CCC12C (stereo partly drawn), O=C(NCCc1c[nH]c2ccccc12)c1cc2ccccc2oc1=O, NC1CCN(O)C1=O (stereo not drawn), COc1ccc(CC(N)C(=O)NC2C(O)[C@H](n3cnc4c(N(C)C)ncnc43)O[C@@H]2CO)cc1 (stereo partly drawn)

Potency, active:
COCCOC(=O)c1sc(=S)n(CCOC)c1N 12.6 µM, O=C1C=CC(=O)N1c1ccc(N2CCCCC2)cc1 5.01 µM

activity, negative = inhibition, inactive:
COc1ccc(-c2c(C)cc3oc(=O)cc(-c4ccccc4)c3c2C)cc1C=O -5.78% [at 88.7 µM]
